# In the library only some 5.9% were active in any assay of this set; here they are far more common.
# KB-3-1 cytotox – KB-3-1 parental cell cytotoxicity | KB-3-1 viability, CellTiter-Glo ATP luminescence, 72 h | Potency, µM (doses to about 46.1 µM), most hits filed as cytotoxic | 400,000 compounds, 1.4% hits; also: nearly all actives have a fitted effect of over 60% in size
#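 Cytotoxicity in the drug-sensitive parental line KB-3-1 was scored as loss of CellTiter-Glo luminescence following 72 h incubation with compound. Values come from curve fitting of normalized concentration-response data.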
# S2 tox – reduces viability in counter-screen for ATXN expression inhibitors. S2 cells (HEK-293 line with an ATXN2-luciferase reporter) viability, CellTiter-Fluor protease fluorescence, 24 h. Potency, µM (doses to about 56.7 µM), hits mostly cytotoxic. 400,000 compounds, 0.49% hits; also: nearly all actives have a fitted effect of over 40% in size
# TGFb inhibitor – inhibitors of TGF-b signaling. HepG2 CAGA-GFP TGF-b/SMAD3 reporter, GFP fluorescence, 18 h; TGF-beta stimulated, 500 pg/mL final. Potency, µM (doses to about 46.1 µM), usual class: inhibitors. 410,000 compounds, 1.2% hits; also: nearly all actives have a fitted effect of over 65% in size
#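 Cell-based qHTS in HEPG2 carrying a CAGA-GFP Smad reporter; compounds added before 500 pg/mL final TGF-beta, 18 h incubation at 37 degrees C, GFP fluorescence quantified per cell by imaging cytometry.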
# KB-V1 cytotox – kills drug-selected multidrug resistant KB-V1 cells. KB-V1 MDR cells viability, CellTiter-Glo, 72 h. Potency, µM (top dose mostly 46.1 µM), hits mostly cytotoxic. 400,000 compounds, 3.4% hits. AID 1347076; also: nearly all actives have a fitted effect of over 60% in size
#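 Cells of the MDR subline KB-V1 are plated, dosed with compound at multiple concentrations, and incubated 72 h at 37 degrees C; CellTiter-Glo is then added and luminescence read after 10 min.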
# HepG2 viability – kills HepG2 cells in TGF-b inhibitor counter-screen; 410,000 compounds, 0.76% hits; AID 588856; Potency, µM (series often up to 46.1 µM), usual class: cytotoxic; HepG2 CAGA-GFP viability, ATP luminescence, 18 h
#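 CellTiter-Glo luminescence gave cytotoxicity after 18 hours at 37 degrees C. The cells were HepG2 CAGA-GFP in 1% FBS DMEM, stimulated with 500 pg/mL TGF-beta after compound addition. %Activity was normalised to no-cell wells (complete cell-killing) and DMSO (no toxicity), and curves were fitted and classified.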
# ATXN2 expr inh – ATXN2 expression inhibition; HEK-293 ATXN2-luciferase reporter, luminescence, 24 h; Potency, µM (titrated, usually from 57 µM), usual class: inhibitors; 360,000 compounds, 0.72% hits; AID 1745845; also: nearly all actives have a fitted effect of over 55% in size
#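 ATXN2-luciferase reporter cells (luciferase flanked by upstream and downstream ATXN2 gene portions) were treated 24 h at 37 °C with compounds at up to 57 uM. SteadyGlo luminescence gave expression; GF-AFC fluorescence gave viability.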
# A number is an active result; – = inactive; ? = inconclusive; · = no result given; ! = not active in a repeat. Calls follow the shape of the dose curve; as a rule, active = well fitted curve in the direction sought with a large enough effect; inconclusive = small, poorly fitted or top-dose-only effect, or another doubt; inactive = no such curve, though single readings can be large; an effect the other way counts as inactive or inconclusive.
SMILES,KB-3-1 cytotox,S2 tox,TGFb inhibitor,KB-V1 cytotox,HepG2 viability,ATXN2 expr inh
COc1cccc(-n2nnnc2SCC(=O)Nc2ccccc2OC)c1,–,–,–,–,–,–
CCN(CC)c1ccc(C(=C2C=CC(=[N+](CC)CC)C=C2)c2ccccc2)cc1,0.026µM,0.89µM,?,?,1.8µM,0.35µM
Cc1c(C(=S)Nc2ccccc2)cnn1-c1ccccc1,–,–,?,21µM,–,–
Cc1ccc(S(=O)(=O)N(CCC(=O)NCC(c2ccccc2)N(C)C)c2ccccc2)cc1 (stereo not drawn),–,?,–,10µM,–,–
COC(=O)N/N=C/c1cn(Cc2ccccc2F)c2ccccc12,–,–,?,–,–,–
C[C@@H](NC(=O)c1coc(=O)c(Br)c1)c1ccccc1,11.6µM,?,?,?,12.6µM,?
COc1ccc(CN2CCc3nnc(CCc4ccccc4)n3CC2)c(OC)c1C,·,–,·,·,·,·
CCOC(=O)Cn1c(=O)cc(C)c2c(C)nn(-c3cccc(F)c3)c21,–,–,–,–,–,–
COc1ccc(C(=O)N2CCC(C)(C(=O)NS(=O)(=O)C3CC3)C2)cc1 (stereo not drawn),–,–,?,–,–,–
CC(C)(C)n1ncc2c(=O)n(Cc3ccc(F)cc3)cnc21,·,·,–,·,–,·
COc1ccccc1NC(=O)CN1C(=O)CC(c2ccc(C)c(C)c2)=Nc2ccccc21,–,?,?,16µM,–,–
COc1ccc(-c2ccc(CCC(=O)O)n2-c2ccccc2C(F)(F)F)cc1,18µM,–,?,–,–,–
Nc1ncnc2ccccc12,·,·,·,·,·,–
CN(CCC#N)c1ccc(/C=C(\C#N)c2ccccn2)cc1,?,–,–,5.17µM,–,–
CC(CCc1ccccc1)NC(=O)CSc1n[nH]c(-c2ccc(F)cc2)n1 (stereo not drawn),·,·,11.2µM,·,–,·
CCN(CC)S(=O)(=O)c1ccc(Cl)c(C(=O)Nc2ccc(Cl)cc2[N+](=O)[O-])c1,–,?,?,4.1µM,–,–
O=C(Cc1ccc(Cl)cc1)Nc1ccccc1Sc1ccccc1,?,–,?,23µM,–,–
O=c1c2ccccc2nnn1CSc1ccc2c(c1)OCCO2,–,–,–,23µM,–,–
Fc1ccc(-c2cc(C(F)(F)C(F)F)[nH]n2)cc1,–,·,?,?,–,–
Cc1nn(CCC(=O)NC(C)C)c(=O)c2nn(-c3ccccc3)c(C)c12,–,–,–,?,–,–
CCc1cccc(C)c1Nc1c(-c2ccc(N(C)C)cc2)nc2cnccn12,?,?,16µM,?,16µM,?
Oc1cccc(/C=N/NC(=S)Nc2cccnc2)c1O,10.3µM,–,–,–,–,?
C[C@]12c3[nH]c4ccccc4c3CCN1C(=O)C(CC(=O)NCc1cccc(C(F)(F)F)c1)C[C@@H]2C(=O)N1CCOCC1 (stereo partly drawn),–,–,–,–,–,–
CCOC(=O)Nc1ccc2c(c1)N(C(=O)CCN(CC)CC)c1ccccc1CC2,–,–,?,–,–,·
Cc1cc(C)cc(N(CCC(=O)Nc2nnc(C3CC3)s2)S(=O)(=O)c2ccc(Cl)cc2)c1,?,–,–,8.2µM,–,–
SMILES,KB-3-1 cytotox,S2 tox,TGFb inhibitor,KB-V1 cytotox,HepG2 viability,ATXN2 expr inh
O=C(Nc1ccc(N2CCN(C(=O)c3ccco3)CC2)c(Cl)c1)c1cccnc1,–,–,–,–,–,–
Cc1ncoc1C(=O)N1CCOc2ccc(CN3CCC(Oc4cccnc4)CC3)cc2C1,·,–,·,·,·,·
COc1ccc2sc(-c3ccccc3OC)c(-c3ccc(OCCN(C)C)cc3)c2c1,–,·,16µM,–,16µM,?
CCOC(=O)[C@H]1O[C@@H]1C(=O)N[C@@H](CC(C)C)C(=O)NCCC(C)C,–,3.2µM,?,–,–,–
O=C(CSc1nc(C2CCCCC2)n(-c2ccccc2)n1)NCC(F)(F)F,–,–,–,8.2µM,–,–
COc1ccc(C(=O)N2CCc3cc(OC)c(OC)cc3C2c2ccc(OC)c(OC)c2)cc1OC (stereo not drawn),–,–,–,–,–,–
O=C(CSc1ncc(-c2ccccc2)nn1)NCc1ccco1,–,?,–,–,–,–
COc1ccc(C(=O)NNC2=C(C(=O)C(F)(F)F)CCC2)cc1,?,–,8.91µM,?,–,–
O=C(Nc1ccc(N2CCOCC2)c(Cl)c1)c1c(F)c(F)c(F)c(F)c1F,–,–,–,–,–,12.6µM
Cc1ccc(Cc2c(-c3ccco3)nc3c4ccccc4ccn23)cc1,–,?,?,?,–,–
COc1ccc(N(CC(=O)Nc2cc(Cl)ccc2C)S(=O)(=O)c2c(C)noc2C)cc1,5.8µM,–,11µM,?,–,–
CCOC(=O)[C@@H]1[C@H]2COc3ccc(Br)cc3[C@H]2N2C(=O)N(c3ccc(Br)cc3)C(=O)[C@]12C,–,–,–,–,–,–
CCOC(=O)c1cc(OC)c2cccc(CN3CCCC(C)(C(=O)NCCOC)C3)c2c1 (stereo not drawn),–,20µM,–,–,–,?
Cn1ccnc1SCc1nc2c(cnn2-c2ccccc2)c(=O)[nH]1,–,–,–,–,–,–
CC(C)(C)c1cc(NC(=O)c2ccc(OC3CCCC3)cc2)no1,?,–,–,16.4µM,–,–
Cc1c(CCC(=O)NCCCCCC(=O)O)c(=O)oc2c(C)c3oc4c(c3cc12)CCCC4,–,–,–,–,–,·
O=C(OCn1ncc(Cl)c(Cl)c1=O)c1ccccc1Cl,3.66µM,·,–,?,–,?
COc1ccc(C2Nc3ccccc3-c3nnc(SC)nc3O2)cc1C (stereo not drawn),–,–,–,–,–,–
CCN(CC)C(=S)SSC(=S)N(CC)CC,–,70.8µM!,?,–,–,?
NC(=O)c1ccccc1NC(=O)/C=C/c1ccc(Cl)cc1,–,–,–,15µM,–,–
COC(=O)C1=CN(c2ccc(OC)cc2OC)C(N)=C(C#N)C1c1ccc(OC)cc1 (stereo not drawn),–,·,·,?,·,·
CCCCCC(C)NC(=S)NC(=O)c1cc(S(=O)(=O)N2CCOCC2)ccc1C (stereo not drawn),–,–,11.2µM,?,–,–
CC(C)CN(CC(C)C)S(=O)(=O)N1CCC(C(=O)N2CCc3ccccc3C2)CC1,–,–,–,?,–,–

# Screening data from PubChem.
